# BAZ2B inh – inhibitors of human BAZ2B bromodomain. 360,000 compounds, 4.4% hits. Potency, µM (series often up to 114 µM), inactives show at the top dose activity change, negative = inhibition, most hits filed as inhibitors. Q9UIF8. AlphaScreen BAZ2B-H3K14Ac peptide displacement; note: % is set by controls: 0 for no effect and ±100 for the full control effect; nearly all actives have a fitted effect of over 60% in size
#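 BAZ2B 50 nM plus b-H3(5-23)K14Ac 50 nM, PBS pH 7.4/0.01% Tween-20, 30 min RT; compound added (max 110 uM), 30 min RT; streptavidin donor/Ni-chelate acceptor beads 10 ug/mL final, 20 min dark; AlphaScreen read.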
# HP1b chromo inh – inhibitors of HP1-beta chromodomain binding to methylated histone tails; 390,000 compounds, 0.56% hits; AlphaScreen HP1-beta / biotin-H3K9me3 peptide binding; Potency, µM (highest dose often 114 µM), for inactives: top-dose activity change, negative = inhibition, most hits filed as inhibitors; P83916; note: nearly all actives have a fitted effect of over 70% in size
# Target sequence (P83916 whole entry, looked up): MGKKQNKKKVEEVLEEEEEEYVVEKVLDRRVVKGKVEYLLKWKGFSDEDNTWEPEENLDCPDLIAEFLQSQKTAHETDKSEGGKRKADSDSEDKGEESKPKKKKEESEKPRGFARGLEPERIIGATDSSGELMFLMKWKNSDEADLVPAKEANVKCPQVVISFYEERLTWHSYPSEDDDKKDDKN
#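 AlphaScreen: HP1-beta (50 nM) preformed 30 min with biotin-H3(1-18)K9me3 peptide (50 nM) in PBS pH 7.4, 0.01% Tween-20. Compound added for 30 min at RT, then streptavidin donor/nickel chelate acceptor beads (10 ug/mL) for 30 min.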
# JMJD2A Tudor – blocks the human JMJD2A Tudor domain | O75164 | Potency, µM (doses to about 114 µM), inactives show top-dose activity change, negative = inhibition, usual class: inhibitors | AlphaScreen JMJD2A-Tudor / H3K4me3 peptide binding | AID 504339 | 390,000 compounds, 4.4% hits; note: % is set by controls: 0 for no effect and ±100 for the full control effect; nearly all actives have a fitted effect of over 50% in size
# G9a inh – G9a (human) methyltransferase inhibition; Q96KQ7; G9a H3K9 monomethylation, AlphaScreen, 2 h; Potency, µM (doses to about 102 µM), inactives show at the highest dose activity, negative = inhibition, usual class: inhibitors; 350,000 compounds, 8.8% hits; note: % is set by controls: 0 for no effect and ±100 for the full control effect; nearly all actives have a fitted effect of over 75% in size
# Target sequence (Q96KQ7 913-1193 limits assumed): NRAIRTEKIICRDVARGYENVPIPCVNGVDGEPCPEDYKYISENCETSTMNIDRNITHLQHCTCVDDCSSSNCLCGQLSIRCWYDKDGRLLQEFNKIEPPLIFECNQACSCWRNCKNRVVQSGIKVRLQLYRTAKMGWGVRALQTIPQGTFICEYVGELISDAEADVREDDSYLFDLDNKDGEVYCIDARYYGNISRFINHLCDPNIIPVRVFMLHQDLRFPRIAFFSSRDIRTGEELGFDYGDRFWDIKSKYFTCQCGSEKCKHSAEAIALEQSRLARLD
#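 Enzyme 20 nM + cpd, 15 min RT; add b-H3K9 pep 500 nM / SAM 20 uM; 2 h RT; anti-H3K9me1 Ab 0.5 ug/mL + SA donor / anti-rabbit acceptor beads 20 ug/mL each, 10 min; AlphaScreen read.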
# Sfp inh – inhibitors of Bacillus subtilis Sfp phosphopantetheinyl transferase | 310,000 compounds, 3.5% hits | Q9F4F7 | Potency, µM, without a hit: largest response in the series, negative = inhibition, hits mostly inhibitors | AID 1490 | Biochemical Sfp PPTase activity, qHTS;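 note: the enzyme is Sfp with the accession as filed and its product quenches rhodamine fluorescence; 0% = enzyme reaction without inhibitor and -100% = no enzyme wells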
#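 Fluorescence-quenching assay with 15 nM Sfp, 5 uM rhodamine-CoA and 12.5 uM BHQ-2-labelled ybbR peptide in pH 7.6 Hepes/MgCl2 buffer. Enzyme was pre-incubated with compound for 15 min at room temperature. Rate was taken from the 30-min fluorescence change (525/598 nm).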
# * = called active by the depositor; ? = inconclusive; nt = no result shown; [ ] = dose if it differs, or a comment. Only some compounds are listed: those with a hit (about 12% of all), similar ones and a draw of the others. Calls come from the whole dose curve; as a rule, active = well fitted curve in the direction sought with a large enough effect; inconclusive = small, poorly fitted or top-dose-only effect, or another doubt; inactive = no such curve, though single readings can be large; an effect the other way counts as inactive or inconclusive. Potency is the fitted concentration of half-maximal effect.
SMILES,BAZ2B inh,HP1b chromo inh,JMJD2A Tudor,G9a inh,Sfp inh
Cc1ccc(S(=O)(=O)Nc2c(C)nn(C)c2C)cc1,7%,36%,2%,2%,17%
CN(C)c1ccc(/C=N/NC(=O)c2ccccc2)cc1,-30%,28%,-17%,-41%,19%
COC(=O)c1ccc(C2Nc3c(C)cc(C)cc3C3C=CCC32)cc1 (centres undefined),79µM*,2%,?,4.5µM*,nt
CC(=O)Nc1ccc(NC(=O)c2nccnc2C(=O)O)cn1,50µM*,11%,-9%,21%,-10%
O=C(c1cc2nc(-c3ccco3)cc(C(F)(F)F)n2n1)N1CCCCCC1,nt,31%,6%,?,56µM*
Cc1cc(C(=O)CSCCCn2c(=O)[nH]c3ccccc32)c(C)n1C,?,-15%,50µM*,10%[12.7 µM],-25%
CCOc1ccc(/C=C(\C#N)C(=O)Nc2sc3c(c2C(=O)OC)CCC3)cc1OC,29%,55%,-9%,46%[59 µM],nt
Nc1nnc(SCC(=O)c2ccco2)s1,2%,21%,-7%,9%[0.501 µM],?
Cc1ccc(S(=O)(=O)N[C@@H]2COC(=O)C/C=C\[C@H](C)COC(=O)N[C@@H](C)C(=O)C/C=C\[C@H]2C)cc1,nt,nt,nt,nt,14%
Nn1c(CSc2nc3ccccc3o2)nnc1CSc1nc2ccccc2o1,-7%,36%,-36%,4%[12.7 µM],2%
Cn1c(N)c(C(=O)COC(=O)CC(NC(N)=O)c2ccc(Cl)cc2)c(=O)n(C)c1=O (centres undefined),-5%,21%,-7%,-2%,nt
COc1ccc(/C(C)=N/NC(=O)CNC(=O)c2ccncc2)c(OC)c1,-6%,43%,-8%,17%,2%
CCN(C(=O)COC(=O)CNC(=O)c1cccs1)c1c(N)n(Cc2ccccc2)c(=O)[nH]c1=O,nt,25%,-6%,nt,nt
CN(C)c1ccc(N=Nc2ccccc2C(=O)OCC(=O)N2CCCCCC2)cc1,13µM*,18µM*,28µM*,8.9µM*,-10%
Cn1c(=O)c(N)c2c3c(c(Br)ccc31)C(=O)c1ccccc1-2,-33%,12%[57 µM],-34%,4.5µM*,1%
Cc1ccccc1OCC(=O)NNC(=S)NC(=O)c1ccccc1[N+](=O)[O-],1%,-5%,5%,-11%[59 µM],22%
CCOc1ccc(N2C(=O)CC(NCC#N)C2=O)cc1 (centres undefined),-7%,-10%,-26%,nt,56µM*
COc1cc(Br)c(CN2CCCN(C)CC2)cc1OC,-27%,29%,-17%,71µM*,-2%
Cc1ccc(C(=O)CSc2cnc3ccccc3n2)cc1C,23%,76%,71%,?,?
COc1cccc(C(c2sc3nc(-c4ccco4)nn3c2O)N2CCC(O)CC2)c1 (centres undefined),5%,89%,-11%,?,nt
Cc1ccc(S(=O)(=O)c2nnn3c2nc(NCc2ccc4c(c2)OCO4)c2sccc23)cc1,-3%,7%,-22%,-9%[59 µM],nt
N#CCCn1cc(C(=O)NCc2ccccc2)c(-c2cccs2)n1,-4%,37%,-5%,13%,2%
Cc1c(Cl)cccc1NC(=S)N(Cc1ccco1)C(C)c1ccccn1 (centres undefined),nt,18%,-19%,?,-10%
Cc1cc2cc(CNC(=O)c3ccc(S(=O)(=O)N4CCCCC4)cc3)ccc2n1C,-32%,31%,-8%,50µM*,?
CC(C)=NO[C@@H](C)c1cn([C@@H]2COC[C@@H]2O)nn1,nt,nt,nt,nt,3%
SMILES,BAZ2B inh,HP1b chromo inh,JMJD2A Tudor,G9a inh,Sfp inh
CC(=O)Nc1ccc(S(=O)(=O)N2CCN3CCCC3C2)cc1 (centres undefined),-9%,30%,-1%,79µM*,19%
CCCC(=O)Nc1ccccc1NC(=O)c1ccc(OCC)c(OCC)c1,-12%,0%,-5%,0%,15%
O=C(N/N=C/c1ccc2c(c1)OCO2)c1cc(-c2ccc(F)cc2)nc2ccccc12,0%,28%,-11%,3%,45µM*
COc1ccc(C2CC(=O)Oc3ccc(OC)cc32)cc1 (centres undefined),nt,46%,-3%,nt,nt
CC(=Nc1ccccc1)C1=C(O)C(Cc2ccccc2)NC1=O (centres undefined),nt,?,-12%,nt,nt
Cc1ccc(C(CC(=O)Nc2ccc(C)cc2C)N2Cc3ccccc3C2=O)cc1 (centres undefined),?,14%,-19%,-41%[59 µM],nt
